# Assay results from the supplement of paper PMC11417369.
# ± gives the standard deviation of the averaged measurements. The full ranking holds about 25,000 sequences; the median of “ln(normalized median fluorescence intensity)” is about 10, and the highest 2% start at about 12. The sample as a whole holds a higher share of the highest values than the screen did.
# Test system: PfAP2-G AP2 domain (GST-tagged)
# Assay: gcPBM binding intensity (ln(normalized median fluorescence intensity)); higher = stronger DNA binding
# In short: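 An Agilent 4 × 180k array of primer-extended double-stranded 36-bp intergenic genomic probes, with negative controls, was incubated for 1 h with GST-tagged P. falciparum DNA-binding domains expressed in E. coli. Alexa488 anti-GST antibody detected bound protein, scanned at 488 nm. Binding intensity is the highest Masliner-normalised natural-log median intensity across replicate spots of either probe orientation.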
row,Sequence,gcPBM binding intensity (ln)
1,TATATACAATATAGGTGTACATTTTTTTATCTATTT [XGTACX_site8431],11.3 ± 0.69
2,TTTTTTTTTTTTACGTGTACATAAATGTTAAGTAAT [XGTACX_site3901],11.4 ± 0.91
3,CTTAAAATGATAATATGTACACATAAATAATATATA [XGTACX_site8330],11.5 ± 0.76
4,AAAAATATAATATAATGTACACATAAACAAAAAAAA [XGTACX_site3658],11.4 ± 0.84
5,TATATGCACTTAATATGTACACAAAAAAAAAAAAAA [XGTACX_site6199],11.5 ± 1.2
6,TCTTATTTTTTTATATATACAAAGTTTTATATATAT [GTGCAC_negctrl_site314],9.915 ± 0.049
7,CTCATCCTTACATACACACACATATATATATATATA [CACACA_site103],10.3 ± 0.41
8,AAAAAAAAAAAAAAAAAAAAAAAAAAAAATAAAAAA [CACACA_negctrl_site59],11 ± 0.47
9,ATATGTATATATGTATGTACGTACAAATTGTTGTAA [XGTACX_site8832],11.7 ± 0.8
10,TAAAAATTAAAGTGTACACATATATATATATATATA [CACACA_site4781],11.6 ± 0.97
11,TATATATATATTATATGTACGTATGTATGTATATAT [XGTACX_site6451],11.3 ± 0.8
12,TTTTTTATTTTTTGTTATATTTATAATAATTTATGA [XGTACX_negctrl_site260],9.58 ± 0.071
13,AGAAAATTAAAAAGAACACACAAATATATATATAAT [CACACA_site5896],10.045 ± 0.007
14,TTTTTTTTTTTTTACACACACAAAATATTATCTGTA [CACACA_site5378],9.83 ± 0.42
15,ATTTATATATAATATACACACATATAATCCACATAT [CACACA_site699],10.15 ± 0.035
16,TATTTTTTAAAAAAATGTCATAAAATTTCTTTTTTC [XGTACX_negctrl_site271],9.9
17,ATGTATGTAATAAAAAGTACATATGTTCATAATAAA [XGTACX_site842],11.4 ± 0.57
18,AACAGATAAAAGGGTACACACATATATACATGTACA [CACACA_site225],11.6 ± 0.88
19,TTTAAAAATTAATTCTGTACACATTTTTATTTTATT [XGTACX_site8],11.5 ± 0.8
20,AAAAAAAAAAAAAAAAGTACACACTTTTGCCTACAT [XGTACX_site6583],11.6 ± 0.86
21,AAAGTATAAATAAATACACACATATTTATTTATATA [CACACA_site7375],9.96 ± 0.2
22,AGATAAAATAAATACACACACATAAATACGTACAAA [CACACA_site4739],11.7 ± 0.74
23,ATATATTATTATAACTGTACTTTTTTTGTGGTTAAT [XGTACX_site8266],11.5 ± 0.83

row,Sequence,gcPBM binding intensity (ln)
1,TTTCTTACAACAACAACAAAAAAAAATAAATAAAAT [GTGCAC_negctrl_site711],9.91 ± 0.16
2,TGTGAAATAAAATTTGTACACACATATATATATATA [CACACA_site8093],11.1 ± 0.73
3,TATATATATATTTATACACACATTAGTGTATACATG [CACACA_site2950],10.3 ± 0.22
4,TATATTTTATATTGGTGTACAATTTTTTTTTTTTTT [XGTACX_site4291],11.4 ± 0.91
5,GGTATATAAAAATATTGTACTTAAAAAAATATGTAT [XGTACX_site6253],11.4 ± 0.99
6,TTCCAAAATTGCACATGTACAAAATTCTCCAATATG [XGTACX_site3419],10.9 ± 0.62
7,ATGTAGGTTAATTATTGTACGTAGGGGGTGTATATT [XGTACX_site3973],11.8 ± 1.2
8,ACAGTATCTGGTAGCTGTACGAGTCGTAGAGAGTAG [XGTACX_site2041],11.2 ± 0.71
9,AACAGATAAAAGGGTACACACATATATACCTGTACA [CACACA_site4285],11.7 ± 0.99
10,TTAAAGCTTGCATATACACACATACATAAATTCATA [CACACA_site7208],10 ± 0.18
11,ATAGGCAAAAAGTGTACACATTCATTTATATAAATA [CACACA_site4480],11.7 ± 0.79
12,TACAAAATAACTAGCACACATATGTATAAACATATA [CACACA_site5948],10.1 ± 0.17
13,TATATTTATTATAACACACACATATATATATTATAT [CACACA_site1061],9.905 ± 0.064
14,TATAAATATATTTATACACACATTAGTGTATACATG [CACACA_site7397],10.2 ± 0.11
15,ATTAAAATAATACGTACACACATGTATAATACATAT [CACACA_site1005],11.5 ± 0.91
16,TAAGAAAAAGGCACACGTACATAATTCAAAATAAAT [XGTACX_site982],11.3 ± 0.67
17,TTTTTTTTTTTTTTGTGTACATATAATGCACATTAT [XGTACX_site6505],11.4 ± 1
18,TTAAAATTAAAAATGCGTACACATATACATAAAAAA [XGTACX_site1915],11.7 ± 1
19,AGTAGATATAAAAGGAGTACACATATATATATAAAT [XGTACX_site4375],11.6 ± 1
20,TTGCCCATTTCATTAACACACAAATGTTTATATTCT [CACACA_site4569],10.17 ± 0.071
21,ATGGACAAGTTAAACGCACACAAATATATACACCCA [CACACA_site8478],10.6 ± 0.39
22,AATTTGAAATAAAGTAGTACAGTATATAAAAATATA [XGTACX_site128],11.8 ± 1.1
23,TGTAGAGCGCAAAGTAGTACTACAAATTATGGAGGG [XGTACX_site3022],11.8 ± 1

row,Sequence,gcPBM binding intensity (ln)
1,AAAGACAAAAGGAATTGTACATAATATATAAAATAT [XGTACX_site2923],10.8 ± 0.54
2,ACTACTCCATTAAGTAGTACACAAAAAAAAAAAATA [XGTACX_site7031],11.8 ± 1.1
3,TATGATTTTAATGAAACACACAATTTTATGTTAATA [CACACA_site311],9.82 ± 0.11
4,TAACATAAATTTAGGAGTACACTTTTTATACATACA [XGTACX_site4066],11.7 ± 1
5,TTTTTCCAATCAGATGCATGTTACTATATTTGGTTC [TGCATGCA_site52],9.96 ± 0.014
6,TTTTTTTTTTTTTTTTGTACTTATAAAAAATTTTTT [XGTACX_site1249],11.1 ± 0.88
7,TATATTTACATTGTAACACACATGAAATATATATAT [CACACA_site61],9.93 ± 0.2
8,TTTTTTTTTTTTTTTTTTTGTCTTATATATTACGGA [CACACA_negctrl_site322],9.64 ± 0.67
9,TTTTTTATGAGGTGGTGTACTTTTTTTTTTTTCTTT [XGTACX_site8550],11.7 ± 0.97
10,TATATATATATGTGTACACAATTTATCTGTATTTAT [CACACA_site5945],11.8 ± 0.93
11,CTTCCTATATTTTACTGTACTTTTTTTTTTTTTTTT [XGTACX_site4016],11.7 ± 0.98
12,TACACATGTTTAAAATGTACGTTTTATAACACACAC [XGTACX_site8229],11.3 ± 0.82
13,ATATATATGTGTAAAAGTACATATATTTTGAAATAT [XGTACX_site4024],11.2 ± 0.79
14,AAATTAAAATATAATACACACATAAAAAAAAAAAAA [CACACA_site4183],9.82 ± 0.38
15,TTTCAAACAAAAAGACGTACACTGAAGTTATCCGTC [XGTACX_site8824],11.8 ± 1
16,TTGAAAATGAAAAAATGTACTTAAAAAAAAGGAACA [XGTACX_site8664],11.2 ± 0.71
17,AAAAAAGAAAAAAGGACACACATAAATATACTCACG [CACACA_site2904],11.2 ± 0.91
18,ACCTTAAATAATACATGTACAAAAAAATTTATAATA [XGTACX_site1043],11 ± 0.49
19,TAGTATTGTAAAAAAAAAAAAGAAAAAAAAAAAAAA [CACACA_negctrl_site977],9.68 ± 0.15
20,CATTATTCATTTTGGATGCACTGACAGAAAAATGGT,10.4 ± 0.18
21,TATATAATATTACGTTGTACACTTTAATCTCCCTTC [XGTACX_site5577],11.1 ± 0.7
22,AGATATATATTTTATTGTACACATTAAAGTATAAAA [XGTACX_site7194],11.5 ± 1.1
23,ATATATGTGTATGTATGTACTTATATTTTTTTTTAT [XGTACX_site1733],11.2 ± 0.78

row,Sequence,gcPBM binding intensity (ln)
1,AATAAATATAGGTACACACACAAATATGTACATATC [CACACA_site6976],11.7 ± 0.92
2,TTTTGGATACTTCATTTGTCCTGTTTTTTTTTTTTA [CACACA_negctrl_site399],10.7 ± 0.37
3,TATTTTAACATTAGGTGTACATACAAAAATAAAAAT [XGTACX_site8577],11.6 ± 0.93
4,TAATTTTCATAATTTTGTACTTAACGTTTTACCTTG [XGTACX_site8048],10.9 ± 0.5
5,AAAAAAAAATAAAAAAGTACAGGTAAATATATATAT [XGTACX_site5812],11.5 ± 1.2
6,TTTATTTATATTTATACACACAAACATAATACTACT [CACACA_site7039],10.3 ± 0.28
7,AAAAAAAAAAAAAAGAGTACACAGACGTTCAAAGGT [XGTACX_site7566],11.7 ± 0.77
8,TTTGAAAAAAATTAATGTACATTTGAAATGACATAT [XGTACX_site3902],10.8 ± 0.52
9,TATAATATGTTTGATGGTACACGTAAACACCTTGCA [XGTACX_site1643],11.1 ± 0.68
10,ATATGTATATTTTTTTGTACGTATTTATGTGTGTGT [XGTACX_site2093],11.4 ± 0.84
11,TATACACATATATAAAGTACATATATGTGTAAAAAA [XGTACX_site8582],11 ± 0.64
12,TTATAATTGTAAGGTAGTACATATAAATCAAATAAT [XGTACX_site7190],11.5 ± 0.94
13,ATTTTGTTCGAAAGGTGTACATATACAAAAATTATG [XGTACX_site957],11.7 ± 1
14,TTTGTGTATATATAATGTACATTATATTTTTATTAT [XGTACX_site6506],10.9 ± 0.53
15,AAAATTTAAATAGGAAGTACGTTCACTAAGAAAATA [XGTACX_site6546],11 ± 0.57
16,GCCTATATGTTTAGTTGTACTCCTAATATTATTTGT [XGTACX_site6060],11.7 ± 1.1
17,TTCTAAAATTATATAGTGCAATTATATTAATTTTTC,9.785 ± 0.078
18,ATAAATTTTTAAACAGCACACATAAATATAATATAT [CACACA_site8691],10.06 ± 0.064
19,TCATATTTCCATAGGAGTACATAAAAAAAATAATAT [XGTACX_site7601],11.7 ± 1.2
20,TACACCAGTTGTGGGAGTACACAAAAAAAGGGAAAA [XGTACX_site6047],11.7 ± 1
